The list is not random: actives were taken first. Their share in the collection is about 6.9%.
SW480 rereplic: A quantitative high throughput screen for small molecules that induce DNA re-replication in SW480 colon adenocarcinoma cells; Potency, µM (titrated, usually from 46.1 µM), without a hit: at the top dose re-replication activation, hits mostly activators; SW480 DNA re-replication, Hoechst DNA content imaging, 48 h; 340,000 compounds, 1.8% hits; further: potency means the concentration at half of the fitted maximal effect; % of control where 0% means no effect; nearly all actives have a fitted effect of over 55% in size
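250 cells/well; 23 nL cpd via pin tool; 48 hr, 37 C, 5% CO2; Hoechst 40 min; imager read of total nuclear intensity, ex 405/em 500-530 nm.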
Giardia kill: Small Molecules that selectively kill Giardia lamblia: qHTS; 340,000 compounds, 0.15% hits; activity change, % at 7.66 µM, hits read low; AID 540267, 2011; Giardia lamblia trophozoite viability; in the data active means activity change below about -80%; inconclusive means between about -30% and that limit;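 further: parasites exposed to compound for two days anaerobically before the ATP read; on the % scale 0 is the no-effect control and ±100 the full control effect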
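ATP-content bioluminescence gauges trophozoite survival. Cells (100/well) receive compound and incubate anaerobically for 48 hrs at 37 deg C; detection reagent follows for 15-30 min at room temperature.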
Vif-A3G inh: qHTS for Inhibitors of Vif-A3G Interactions: qHTS | AID 602310, 2012 | Potency, µM (series often up to 46.1 µM), for the others: at the highest dose activity, negative = active, most hits filed as inhibitors | 410,000 compounds, 0.076% hits | HeLa A3G-eYFP + Vif (tagged APOBEC3G with the HIV-1 protein that degrades it), YFP fluorescence, overnight | DNA dC->dU-editing enzyme APOBEC-3G (Homo sapiens), Q9HC16; further: potency means the concentration at half of the fitted maximal effect; on the % scale 0 is the no-effect control and ±100 the full control effect; nearly all actives have a fitted effect of over 60% in size
Target sequence (Q9HC16 whole entry, looked up): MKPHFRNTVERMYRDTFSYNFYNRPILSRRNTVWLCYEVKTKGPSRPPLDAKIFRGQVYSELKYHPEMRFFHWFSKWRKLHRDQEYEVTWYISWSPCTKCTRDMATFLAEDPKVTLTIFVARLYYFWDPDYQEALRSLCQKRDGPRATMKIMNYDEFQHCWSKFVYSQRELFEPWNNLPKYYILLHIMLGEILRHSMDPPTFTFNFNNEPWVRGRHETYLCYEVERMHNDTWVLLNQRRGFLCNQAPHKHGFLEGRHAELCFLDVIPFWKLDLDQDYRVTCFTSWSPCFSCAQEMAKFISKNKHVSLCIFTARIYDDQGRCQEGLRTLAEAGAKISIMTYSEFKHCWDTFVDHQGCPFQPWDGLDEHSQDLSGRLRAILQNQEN
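Read-out is eYFP fluorescence (Ex 488/Em 500-530) from Vif-expressing HeLa A3G-eYFP cells; more signal means A3G escaped Vif-mediated degradation. Cells plated overnight, compound pinned in, incubated overnight at 37 deg C.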
Vif-APOBEC3F blk: qHTS for Inhibitors of Vif-A3F Interactions: qHTS | AID 602313, 2012 | HeLa A3F-eYFP + Vif (tagged APOBEC3F with the HIV-1 protein that degrades it), YFP fluorescence increase | Potency, µM (series often up to 46.1 µM), inactives show at the highest dose activity, negative = active | 390,000 compounds, 0.2% hits; further: potency means the concentration at half of the fitted maximal effect; % of control where 0% means no effect; nearly all actives have a fitted effect of over 65% in size
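HeLa cells stably expressing A3F-eYFP plus Vif, plated and incubated overnight at 37 deg C, then exposed to compounds overnight at 37 deg C. Blocked degradation read as raised yellow fluorescence (Ex 488/Em 500-530).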
MCF10A rereplic: A quantitative high throughput screen for small molecules that induce DNA re-replication in MCF 10a normal breast cells; MCF 10A DNA re-replication, Hoechst nuclear intensity, 48 h; Potency, µM (series often up to 46.1 µM), inactives show top-dose activity, positive = re-replication, hits mostly activators; 350,000 compounds, 2.9% hits; AID 624296, 2012; further: potency means the concentration at half of the fitted maximal effect; % of control where 0% means no effect; nearly all actives have a fitted effect of over 50% in size
IL1B secr inh: qHTS for Inhibitors of Inflammasome Signaling: IL-1-beta AlphaLISA Primary Screen | THP-1 LPS/ATP IL-1B secretion, AlphaLISA, 16 h; stronger effect = lower value | activity change, % at 57.5 µM | 360,000 compounds, 4.7% hits | AID 743279, 2014; in the data active means activity change below about -50%; inconclusive means mostly about -30% to -49%; further: on the % scale 0 is the no-effect control and ±100 the full control effect
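Secreted IL-1B measured by AlphaLISA bead assay after 16 h compound exposure of THP-1 cells; compounds (final up to 57.5 uM) added 1 h before LPS (250 ng/mL) and ATP (1.25 mM) stimulation; lower signal means less secretion.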
* marks the source's active call; other numbers are inactive results; [ ] = another dose, or the depositor's remark. Unless noted, the call rests on the fitted dose curve; in most records, active means well fitted curve in the direction sought with a large enough effect; inconclusive means small, poorly fitted or top-dose-only effect, or another doubt; inactive means no such curve, though single readings can be large; an effect the other way counts as inactive or inconclusive.

For O=C(Nc1ccc(OC(F)F)c(Cl)c1)Nc1ccc2c(c1)OCO2 the results were SW480 rereplic -4%, Giardia kill -5, Vif-A3G inh -10%, Vif-APOBEC3F blk 2%, MCF10A rereplic inconclusive and IL1B secr inh -79*.
Screening CN(C)c1ccc(-c2nn3c(-c4cc(-c5ccccc5)n[nH]4)nnc3s2)cc1 returned Giardia kill 7 and Vif-A3G inh 0%.
`COc1ccc(N2CCN(c3ccc(-c4nc(-c5ccccc5)no4)cc3[N+](=O)[O-])CC2)cc1` gave Vif-A3G inh -1% and Vif-APOBEC3F blk 2%.
For OCCN1CCN(c2nc(-c3ccccc3)c3cc(Br)ccc3n2)CC1 the results were SW480 rereplic 21µM*, Giardia kill 11, Vif-A3G inh -2%, Vif-APOBEC3F blk 1%, MCF10A rereplic 18µM* and IL1B secr inh -79*.
For OC[C@H]1O[C@@H](c2nc(-c3ccccc3Br)no2)[C@H](O)[C@@H]1O the results were Vif-A3G inh -2% and IL1B secr inh 0.
CCN1C(=O)/C(=C\c2ccncc2)SC1=Nc1ccc(C)c(C)c1 was read as SW480 rereplic -1%, Giardia kill 6, Vif-A3G inh -14%, Vif-APOBEC3F blk 2%, MCF10A rereplic inconclusive and IL1B secr inh -100*.
`CCN=C1S/C(=C/c2ccc(-c3ccc(Cl)cc3C(=O)O)o2)C(=O)N1CC` gave SW480 rereplic 12µM*, Giardia kill -15, Vif-A3G inh -8%, Vif-APOBEC3F blk -12%, MCF10A rereplic 6.5µM* and IL1B secr inh 35.
For CCn1c(C)nnc1SCC(=O)Nc1nccs1 the results were SW480 rereplic -1%, Giardia kill -28, Vif-A3G inh 0%, Vif-APOBEC3F blk -7%, MCF10A rereplic 1% and IL1B secr inh 7.
`CC(=O)c1ccc(OCC(O)COc2ccc(C(C)=O)cc2)cc1` gave SW480 rereplic 10%, Giardia kill -6, Vif-A3G inh 1%, Vif-APOBEC3F blk -6%, MCF10A rereplic 15% and IL1B secr inh 10.
For CCN(CC)CCN(C(=O)c1ccc2c(c1)CCCC2)c1nc2cc(OC)c(OC)cc2s1 the results were SW480 rereplic -1%, Giardia kill -3, Vif-A3G inh 1%, Vif-APOBEC3F blk 2%, MCF10A rereplic 16% and IL1B secr inh -82*.
For COc1cc(OC)c(NC(=O)c2c(C)nn(-c3ccc(C)cc3)c2-n2cccc2)cc1Cl the results were Vif-A3G inh 0% and Vif-APOBEC3F blk -4%.
For CCCCOc1ccc(NC(=O)CSc2ccc(C(=O)O)cn2)cc1 the results were Vif-A3G inh 0% and Vif-APOBEC3F blk -4%.
For Cc1ccc(NC(=O)CCS(=O)(=O)c2ccc(Br)s2)c(Br)c1 the results were Vif-A3G inh -3% and Vif-APOBEC3F blk -8%.
Screening CSc1ccccc1OCc1cc(C(=O)N(C)Cc2ccc(C)o2)no1 returned SW480 rereplic inconclusive, Giardia kill 27, Vif-A3G inh 0%, Vif-APOBEC3F blk -5%, MCF10A rereplic 10% and IL1B secr inh -67*.
`Cc1ccc(Cl)cc1NC(=S)NCCCSC1CCCCC1` gave SW480 rereplic 15%, Giardia kill -12, Vif-A3G inh -6%, Vif-APOBEC3F blk 1%, MCF10A rereplic inconclusive and IL1B secr inh -101*.
